This is an account of results in PubChem BioAssay.

SMILES strings stand for the structures. A number with no mark means an inactive call. Activity calls are given as the source filed them.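 How the source made its calls, unless noted: active means compound raises insulin release from rat beta cells at 5 mM glucose, no numeric limit stated; inactive means the rest.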

The nature of experiment [1]: stimulators of insulin release from INS-1E, primary screen, cell-based, 5 mM glucose, NPC library (AID 1117329). The following applies: rat INS-1E insulin secretion, at 10 µM, stronger effect = higher value.
Experiment [2] is described as follows: growth inhibition of GSK3B-pretreated HCT116 cells – cell-based, CellTiter-Glo, 0.2 to 20 µM (AID 1117336;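 active means compounds lowering colon cancer cell viability after pretreatment blocking the GSK3B kinase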). The following applies: HCT116 viability after GSK3B inhibitor, at 20 µM, stronger effect = higher value.
Experiment [3] in a line: inhibition of endothelial tube formation, primary screen, imaging, VEGF stimulated, CD31 staining, tube area, NPC library (AID 1117340;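 active means compound that reduces growth-factor-driven endothelial tube area in a mixed cell culture, no cutoff stated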). The following applies: VEGF-stimulated ADSC/ECFC co-culture, at 10 µM, stronger effect = higher value.
Experiment [4] can be described thus: GLP1 release stimulators, primary, NCI-H716, NPC library (AID 1117341;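 active means compound raises GLP1 secretion from the human gut endocrine cells, with no numeric limit stated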). As to conditions: NCI-H716 cells, at 10 µM, stronger effect = higher value.
The nature of experiment [5]: HCT116 colon cancer cell growth inhibition, primary screen, CellTiter-Glo luminescence, NPC library (AID 1117342;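 active means compounds that lower survival of HCT116 colon cancer cells in the luminescence readout, no numeric limit stated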). As to conditions: at 20 µM (top of the series).
The nature of experiment [6]: reduced SW480 viability measured with CellTiter-Glo, NPC library, primary (AID 1117343;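 active means compounds that lower viability of the colon cancer cells in the luminescence readout, with no numeric limit stated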). The following applies: CellTiter-Glo luminescence; at 20 µM (top of the series).
A short description of experiment [7]: NPC library primary testing for decreased DLD-1 cell viability via CellTiter-Glo (AID 1117346;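 active means compounds that lower survival of DLD-1 colon cancer cells in the luminescence readout, no cutoff given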). The following applies: DLD-1 viability, CellTiter-Glo luminescence; at 20 µM (top of the series).
The target of experiment [8] is 6-phosphogluconate dehydrogenase, decarboxylating (Homo sapiens) (UniProt P52209). The experiment is described as follows: inhibition of human phosphogluconate dehydrogenase – biochemical, recombinant enzyme, NADPH absorbance, primary screen (AID 1159550;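 active means at least 20% inhibition of 6-phosphogluconate dehydrogenase activity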). The following applies: recombinant 6PGD, NADPH absorbance 341 nm; at 10 µM; stronger effect = higher value.
Sequence of 6-phosphogluconate dehydrogenase, decarboxylating (Homo sapiens) (P52209 whole entry, looked up): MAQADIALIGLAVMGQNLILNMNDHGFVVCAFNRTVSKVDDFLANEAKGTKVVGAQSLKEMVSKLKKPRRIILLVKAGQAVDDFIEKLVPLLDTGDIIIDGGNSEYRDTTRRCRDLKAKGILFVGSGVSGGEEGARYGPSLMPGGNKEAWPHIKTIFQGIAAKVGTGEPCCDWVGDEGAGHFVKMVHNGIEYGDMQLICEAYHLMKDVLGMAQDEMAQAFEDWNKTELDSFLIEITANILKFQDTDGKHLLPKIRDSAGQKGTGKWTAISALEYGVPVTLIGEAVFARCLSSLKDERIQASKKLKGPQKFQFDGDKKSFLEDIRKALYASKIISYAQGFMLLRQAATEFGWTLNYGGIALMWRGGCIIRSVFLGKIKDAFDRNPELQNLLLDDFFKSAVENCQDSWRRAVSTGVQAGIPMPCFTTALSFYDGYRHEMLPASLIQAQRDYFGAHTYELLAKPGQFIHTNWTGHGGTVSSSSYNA

Take `CC(C)N=C(N)/N=C(\N)Nc1ccc(Cl)cc1`: the insulin secretion stimulation in experiment [1] was -3.1%. The viability decrease in experiment [2] is 14.7%. For the same compound, the tube area decrease in experiment [3] is 1.9%. In addition, the GLP1 secretion stimulation in experiment [4] was 5.1%. The inhibition of viability in experiment [5] was 13.5%. The viability decrease (inhibition) in experiment [6] is 67.6% (active); in experiment [7], 27.1%. In addition, the inhibition in experiment [8] is 2.42%.
With `O=c1c(O)c(-c2ccc(O)c(O)c2)oc2cc(O)cc(O)c12`, the insulin secretion stimulation in experiment [1] is -2.9%. The viability decrease in experiment [2] is 81.4% (active). Moreover, the tube area decrease in experiment [3] is 42.7% (active). Moreover, the GLP1 secretion stimulation in experiment [4] is 5.9%. In addition, in experiment [5], the inhibition of viability was 4.5%. The viability decrease (inhibition) was 70.2% (active) in experiment [6] and 46.2% in experiment [7]. In addition, in experiment [8], the inhibition is 26.1% (active).
Consider `O=C1c2cccc(O)c2C(=O)c2c(O)cccc21`, for which the insulin secretion stimulation in experiment [1] was -2.2%. In experiment [2], the viability decrease was 21.4%. Also, the tube area decrease in experiment [3] was 6%. For the same compound, the GLP1 secretion stimulation in experiment [4] was 0%. In addition, in experiment [5], the inhibition of viability was 21.9%. For the same compound, the viability decrease (inhibition) is 52.4% (active) in experiment [6] and 9.7% in experiment [7]. Also, the inhibition in experiment [8] is -6.73%.
Consider `O=c1[nH]cnc2c1ncn2[C@@H]1O[C@H](CO)[C@@H](O)[C@H]1O`, for which, in experiment [1], the insulin secretion stimulation was -0.1%. The viability decrease in experiment [2] was -12.4%. In addition, the tube area decrease in experiment [3] is 2.1%. Besides, in experiment [4], the GLP1 secretion stimulation is 0.9%. The inhibition of viability in experiment [5] is -0.1%. For the same compound, the viability decrease (inhibition) in experiment [6] was -39.7%; in experiment [7], -12.5%. In addition, the inhibition in experiment [8] was -10.6%.
As for `C=C[C@@]1(C)CC(=O)[C@]2(O)[C@@]3(C)[C@@H](O)CCC(C)(C)[C@@H]3[C@H](O)[C@H](OC(C)=O)[C@@]2(C)O1`, in experiment [1], the insulin secretion stimulation was 3.6%. Moreover, the viability decrease in experiment [2] is -20.2%. Also, the tube area decrease in experiment [3] is -41%. Further, the GLP1 secretion stimulation in experiment [4] is 5%. The inhibition of viability in experiment [5] is 17.1%. The figures for the viability decrease (inhibition) in experiment [6] and in experiment [7] were 56.2% (active) and -16.6%, respectively. Besides, the inhibition in experiment [8] is 14.7%.
On to `CCC[C@H](N[C@@H](C)C(=O)N1[C@H](C(=O)O)C[C@@H]2CCCC[C@@H]21)C(=O)OCC`, for which the insulin secretion stimulation in experiment [1] was 2.3%. In addition, the viability decrease in experiment [2] was -3%. In addition, in experiment [3], the tube area decrease is 14.1%. The GLP1 secretion stimulation in experiment [4] was -2.9%. Moreover, in experiment [5], the inhibition of viability is 18.1%. Further, the viability decrease (inhibition) was 0% in experiment [6] and 6% in experiment [7]. Besides, the inhibition in experiment [8] is -5.32%.
For the compound `C[C@]12CCC(=O)C=C1C=C[C@@H]1[C@@H]2CC[C@@]2(C)[C@H]1CC[C@@]21CCC(=O)O1`, in experiment [1], the insulin secretion stimulation was -2.6%. Further, the viability decrease in experiment [2] is 22.8%. Also, in experiment [3], the tube area decrease is 9%. In experiment [4], the GLP1 secretion stimulation was 3.3%. The inhibition of viability in experiment [5] is 33.6%. Also, the viability decrease (inhibition) in experiment [6] was 60.5% (active); in experiment [7], 11.5%. Also, the inhibition in experiment [8] is -1.14%.
`CN1CCCN=C1COC(=O)C(O)(c1ccccc1)C1CCCCC1` (stereo unspecified): the insulin secretion stimulation in experiment [1] was 16.3%. For the same compound, in experiment [2], the viability decrease was -83%. In experiment [3], the tube area decrease was -29%. The GLP1 secretion stimulation in experiment [4] was 4.8%. Further, in experiment [5], the inhibition of viability was 19.6%. The viability decrease (inhibition) in experiment [6] was 67.3% (active); in experiment [7], 33.9%. For the same compound, in experiment [8], the inhibition was 6.35%.
`NC(=O)N/N=C/c1ccc([N+](=O)[O-])o1`: the insulin secretion stimulation in experiment [1] is -0.4%. In addition, the viability decrease in experiment [2] is 45.2%. For the same compound, the tube area decrease in experiment [3] was -17%. In experiment [4], the GLP1 secretion stimulation was -2.5%. Besides, the inhibition of viability in experiment [5] was 45.3%. Besides, the results for the viability decrease (inhibition) in experiment [6] and in experiment [7] were 68.8% (active) and -6.7%, respectively. Besides, in experiment [8], the inhibition is 5.85%.
As for `Cc1c(Cl)cccc1Nc1ccccc1C(=O)O`, the insulin secretion stimulation in experiment [1] was 2.1%. In experiment [2], the viability decrease was -14.5%. Also, the tube area decrease in experiment [3] was -8.8%. Further, in experiment [4], the GLP1 secretion stimulation is 3.6%. The inhibition of viability in experiment [5] is 35.6%. For the same compound, the viability decrease (inhibition) in experiment [6] is 68.1% (active); in experiment [7], 93.6% (active). Further, in experiment [8], the inhibition was -12.8%.
Regarding `Nc1ccc(S(=O)(=O)NC(=O)c2ccccc2)cc1`, the insulin secretion stimulation in experiment [1] was -1.7%. In addition, the viability decrease in experiment [2] was -10.1%. Further, the tube area decrease in experiment [3] is -16.9%. The GLP1 secretion stimulation in experiment [4] was 0.6%. Besides, in experiment [5], the inhibition of viability was 0.2%. Besides, the viability decrease (inhibition) in experiment [6] was -9.5%; in experiment [7] it was -14.3%. In addition, the inhibition in experiment [8] is -6.69%.
As to `Cc1ccc(S(=O)(=O)NC(=O)NN2CC3CCCC3C2)cc1` (stereo unspecified), in experiment [1], the insulin secretion stimulation is 42.6% (active). Also, in experiment [2], the viability decrease was -5.85%. In addition, in experiment [3], the tube area decrease was -26.1%. The GLP1 secretion stimulation in experiment [4] was 0.8%. For the same compound, the inhibition of viability in experiment [5] is -22.6%. For the same compound, the results for the viability decrease (inhibition) in experiment [6] and in experiment [7] were 22.3% and -0.5%, respectively. Also, the inhibition in experiment [8] is 2.59%.
For `NC(Cc1ccc(Cl)cc1)C(=O)O` (stereo unspecified), in experiment [1], the insulin secretion stimulation was -1.3%. For the same compound, the viability decrease in experiment [2] is -0.7%. In addition, in experiment [3], the tube area decrease is -8.9%. In addition, in experiment [4], the GLP1 secretion stimulation was 0.5%. In experiment [5], the inhibition of viability is -7.8%. Moreover, the results for the viability decrease (inhibition) in experiment [6] and in experiment [7] were 13.2% and -6.55%, respectively. Further, the inhibition in experiment [8] is 5.29%.
Regarding `CC1(C)O[C@@H]2C[C@H]3[C@@H]4C[C@H](F)C5=CC(=O)CC[C@]5(C)[C@H]4[C@@H](O)C[C@]3(C)[C@]2(C(=O)CO)O1`, in experiment [1], the insulin secretion stimulation is 6.1%. Moreover, in experiment [2], the viability decrease was 0.8%. Besides, the tube area decrease in experiment [3] is -40.9%. In addition, in experiment [4], the GLP1 secretion stimulation was 1.2%. Moreover, the inhibition of viability in experiment [5] is 0.1%. Besides, the viability decrease (inhibition) in experiment [6] was -2.1%; in experiment [7], -16.6%. In addition, the inhibition in experiment [8] is 8.44%.
On to `CCCCC1C(=O)N(c2ccccc2)N(c2ccc(O)cc2)C1=O` (stereo unspecified), for which the insulin secretion stimulation in experiment [1] is -0.2%. Further, in experiment [2], the viability decrease was 6.7%. Besides, the tube area decrease in experiment [3] was 50.3% (active). Also, in experiment [4], the GLP1 secretion stimulation is 12.4%. Also, the inhibition of viability in experiment [5] was 57.7% (active). Moreover, the values for the viability decrease (inhibition) in experiment [6] and in experiment [7] were 124% (active) and 101% (active), respectively. In addition, the inhibition in experiment [8] was -5.96%.
Turning to `CCN(CC)CCOCCOC(=O)C1(c2ccccc2)CCCC1`, the insulin secretion stimulation in experiment [1] was 60% (active). For the same compound, the viability decrease in experiment [2] was 19.3%. For the same compound, the tube area decrease in experiment [3] is -3.1%. Besides, the GLP1 secretion stimulation in experiment [4] was 5.7%. The inhibition of viability in experiment [5] was 56.4% (active). For the same compound, the viability decrease (inhibition) in experiment [6] is 20.6%; in experiment [7] it was 62.5% (active). Further, in experiment [8], the inhibition was 1.3%.
For the compound `CN1[C@@H]2CC[C@H]1CC(OC(=O)C(O)c1ccccc1)C2` (stereo partly specified), in experiment [1], the insulin secretion stimulation was 3.1%. Besides, the viability decrease in experiment [2] is 15%. Moreover, the tube area decrease in experiment [3] was -13.1%. For the same compound, the GLP1 secretion stimulation in experiment [4] is 1%. For the same compound, the inhibition of viability in experiment [5] is 28%. The viability decrease (inhibition) in experiment [6] is 22.2%; in experiment [7] it was -0.2%. Further, the inhibition in experiment [8] is -3.32%.

By inhibition is commonly meant the drop in the measured response relative to a control, in per cent.
